Results on 25 compounds are retold here after PubChem BioAssay AID540333 (Southern Research Specialized Biocontainment Screening …, 2011).

Molecules are shown by their SMILES. Screen size: about 10,000 compounds; about 320 (3.2%) were called active. Shown is part of a subset that was picked to be rich in actives. A number with no mark means an inactive call. No stated cut-off is given here; in the data, active means CPE inhibition mostly above about 9.1% (no sharp cut-off); inactive means mostly below about 7.2%.

The test can be described thus: Dengue virus cytopathic effect inhibitors, cell-based, CPE readout, HTS (AID 540333). The settings on record: Dengue virus CPE inhibition in host cells, at 20 µM; hits give high values. Background: Cytopathic effects are the visible damage that an infection or toxin causes in cultured cells.
`CC(C)c1ccccc1NC(=O)COC(=O)Cc1c[nH]c2ccccc12`: the CPE inhibition entry was “inactive”.

`CNC(=O)/C(C#N)=C/c1c(N(Cc2ccccc2)Cc2ccccc2)nc2c(C)cccn2c1=O`: the CPE inhibition is 17% (active).

For `NS(=O)(=O)c1ccc(NC(=O)COC(=O)C2(c3ccc(F)cc3)CCCC2)cc1`, the CPE inhibition is 0.475%.

For the compound `O=C(NC(=S)Nc1nc2c(s1)CCCC2)c1ccccc1`, the CPE inhibition was 0.705%.

In the case of `O=C(Nc1cc(Cl)cc(Cl)c1)C(c1ccccc1)N1CCCCC1` (stereo not given), the CPE inhibition was 3.29%.

Consider `COc1cccc(-c2c(-c3cc(OC)cc(OC)c3)n(C)c3ccc(-c4cccc5[nH]ccc45)cc23)c1`, for which the CPE inhibition was 4.01%.

As for `O=C(/C=C/c1ccc(Br)cc1)NC(=S)Nc1ccc(S(=O)(=O)Nc2nccs2)cc1`, the CPE inhibition result was “inactive”.

As for `O=C(Cc1ccccc1)Nc1cc(Cl)ccc1Sc1ccccc1`, the CPE inhibition is 0.52%.

For `CCC1CCCCN1C(=O)c1cccc(S(=O)(=O)Nc2cc(C(F)(F)F)ccc2Cl)c1` (stereo not given), the CPE inhibition was 3.38%.

On to `Cc1ccc(-c2csc(N/N=C/c3ccco3)n2)c(C)c1`, for which the CPE inhibition result is “inactive”.

For `CCOC(=O)C(C)(C)N(Cc1ccc(C)cc1)S(=O)(=O)c1ccc(Cl)c([N+](=O)[O-])c1`, the CPE inhibition is 7.28% (active).

Consider `Cc1nc2ccccc2c(-c2ccccc2)c1CC(=O)O`, for which the CPE inhibition was 0.655%.

On to `O=C1c2ccccc2NC(c2ccc(-c3cccc([N+](=O)[O-])c3)o2)N1O` (stereo not given), for which the CPE inhibition was 0.135%.

`COc1ccc(C(=O)NCC(=O)NCC(c2ccco2)N(C)C)cc1OC` (stereo not given): the CPE inhibition entry is “inactive”.

As to `COc1ccc(NS(=O)(=O)c2ccc3nc(COc4ccc(Cl)c(C)c4)[nH]c3c2)cc1`, the CPE inhibition was 1.16%.

As to `Cc1ccc(-n2[nH]c3c4c(ccc3c2=O)C(=O)c2ccccc2C4=O)cc1`, the CPE inhibition was 17% (active).

On to `Cc1cc2cc(CN(Cc3cccs3)C(=S)NCC3CCCO3)c(=O)[nH]c2cc1C` (stereo not given), for which the CPE inhibition was 18.4% (active).

For `CCc1ccc(OCC(=O)N2c3ccccc3CCc3ccccc32)cc1`, the CPE inhibition was 14.2% (active).

In the case of `COc1ccc(-c2nc(NC(=O)c3ccc(OCC(=O)Nc4ccc(F)cc4)c(OC)c3)sc2C)cc1`, the CPE inhibition was 12.6% (active).

In the case of `Cc1cccc(OCCCC(=O)Nc2ccc(N(C)C)cc2)c1`, the CPE inhibition is 0.66%.

Regarding `Cc1ccc(NC(=O)c2ccc(OC(F)F)cc2)cc1S(=O)(=O)N(C)C`, the CPE inhibition entry was “inactive”.

As to `COc1ccc(COc2cc(-c3cccc(OC)c3)nc3ccc(NC(=O)c4ccc(Cl)cc4)cc23)cc1`, the CPE inhibition is 4.84%.

`O=S(=O)(/N=C(/Nc1ccccn1)c1ccc(Cl)cc1)c1ccc(Cl)cc1`: the CPE inhibition was 0.025%.

`C/C(=N\NC(=O)CSc1nnc(C)s1)c1ccc(Cl)cc1`: the CPE inhibition entry was “inactive”.

Turning to `CCn1cc([N+](=O)[O-])c(C(=O)Nc2ccn(C34CC5CC(CC(C5)C3)C4)n2)n1`, the CPE inhibition is 0.05%.
